This note sets out measurements from PubChem BioAssay (EPA / NIEHS).

SMILES strings stand for the structures. Inconclusive results are not listed. Calls of active or inactive are those of the source. The calls were made as follows: active = hit-call score of the fitted dose curve at least 0.9, where 1 is the maximum; inconclusive = response in the unintended direction; inactive = score below 0.9.

In assay [1] the target is human Endothelin Receptor Type A (ETA), EDNRA (gene 1909) (UniProt P25101). In words: NVS_GPCR_hETA: NovaScreen (NVS) G Protein-Coupled Receptor Assay for human Endothelin Receptor Type A (ETA) (AID 2283265). The procedure, abridged: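 Cell-free radioligand displacement using SH-SY5Y-derived protein, 3 h incubation, filter-based scintillation counting. Primary screen in duplicate at 25 uM; actives then run in concentration-response up to 50 uM; loss of binding fitted versus DMSO.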

Assay [2] addresses human Serotonin, 5-Hydroxytryptamine Receptor 6 (5HT6), HTR6 (gene 3362) (UniProt P50406). In words: NVS_GPCR_h5HT6: NovaScreen (NVS) G Protein-Coupled Receptor Assay for human Serotonin, 5-Hydroxytryptamine Receptor 6 (5HT6) (AID 2283253). The procedure, abridged: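 Radioligand binding to 5HT6 in HEK293-derived membranes, cell-free, 1 h after dosing; bound ligand measured by filter-based scintillation counting. Primary screen in duplicate at 25 uM; actives retested in concentration series.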

Assay [3] deals with human Adenosine A1 Receptor (AdoRA1), ADORA1 (gene 134) (UniProt P30542). In words: NVS_GPCR_hAdoRA1: NovaScreen (NVS) G Protein-Coupled Receptor Assay for human Adenosine A1 Receptor (AdoRA1) (AID 2283254). The procedure, abridged:
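Hum. cortical membranes + radioligand, cmpd 1 h; filtration, scintillation count. Readout = decrease vs DMSO. Primary 25 uM dup; hits → conc. series.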

Assay [4] concerns the target human Adrenergic, Beta 1 Receptor (Adrb1), ADRB1 (gene 153) (UniProt P08588). In words: NVS_GPCR_hAdrb1: NovaScreen (NVS) G Protein-Coupled Receptor Assay for human Adrenergic, Beta 1 Receptor (Adrb1) (AID 2283258). An outline of the steps: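 Cell-free radioligand displacement on receptor from human neuroepithelioma cells; 2 h after dosing, filter-based scintillation counting. Primary screen in duplicate at 25 uM, actives retested in concentration series; loss of signal vs DMSO baseline.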

In assay [5] the test system is guinea pig Leukotriene B4 Receptor (LTB4), gene 100379538. In words: NVS_GPCR_gLTB4: NovaScreen (NVS) G Protein-Coupled Receptor Assay for guinea pig Leukotriene B4 Receptor (LTB4) (AID 2283247). The procedure, abridged: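 Radioligand displacement on guinea pig spleen membranes, filter-based scintillation counting 2 h after dosing. Primary duplicate single point at 25 uM; hits over threshold (e.g. 30% inhibition) run in concentration-response up to 50 uM, DMSO baseline.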

Assay [6] concerns the target human Adenosine A2a Receptor (AdoRA2a), ADORA2A (gene 135) (UniProt P29274). In words: NVS_GPCR_hAdoRA2a: NovaScreen (NVS) G Protein-Coupled Receptor Assay for human Adenosine A2a Receptor (AdoRA2a) (AID 2283256). The procedure, abridged: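 Radioligand displacement on HEK293-derived membrane protein, cell-free; filter-based scintillation counting 1.5 hours after dosing, loss of signal vs DMSO. Single-point duplicate screen at 25 uM, actives retested in concentration series.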

In assay [7] the target is human Dopamine Receptor D4.4 (DRD4.4), DRD4 (gene 1815) (UniProt P21917). In words: NVS_GPCR_hDRD4.4: NovaScreen (NVS) G Protein-Coupled Receptor Assay for human Dopamine Receptor D4.4 (DRD4.4) (AID 2283264). The procedure, abridged:
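Radioligand displacement on human DRD4.4 from CHO-derived membranes, 1 hour incubation, bound counts read by filtration and scintillation. Primary screen in duplicate at 25 uM; actives followed up in concentration series.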

The target of assay [8] is Beta-2 adrenergic receptor (Homo sapiens) (UniProt P07550). In words: NVS_GPCR_hAdrb2: NovaScreen (NVS) G Protein-Coupled Receptor Assay for human Adrenergic, Beta 2 Receptor (Adrb2) (AID 2283261). An outline of the steps: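 Filter-based radioligand binding using receptor prepared from CHO cells, 1 h incubation, scintillation counting. Primary screen in duplicate at 25 uM, actives retested in concentration series; loss of binding relative to DMSO.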
Chain of Beta-2 adrenergic receptor (Homo sapiens) (P07550 whole entry, looked up): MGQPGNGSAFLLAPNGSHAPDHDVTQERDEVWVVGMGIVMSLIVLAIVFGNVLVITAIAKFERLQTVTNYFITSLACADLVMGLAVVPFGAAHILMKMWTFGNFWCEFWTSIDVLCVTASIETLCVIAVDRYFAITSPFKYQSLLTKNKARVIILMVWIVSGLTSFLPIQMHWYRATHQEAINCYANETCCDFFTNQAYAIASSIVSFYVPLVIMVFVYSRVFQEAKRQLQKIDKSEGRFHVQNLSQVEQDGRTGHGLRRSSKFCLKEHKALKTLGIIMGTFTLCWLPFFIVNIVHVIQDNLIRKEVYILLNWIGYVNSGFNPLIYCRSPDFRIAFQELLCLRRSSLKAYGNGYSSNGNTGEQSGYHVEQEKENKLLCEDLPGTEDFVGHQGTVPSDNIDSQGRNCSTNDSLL

Assay [9] addresses guinea pig Leukotriene D4 Receptor (LTD4), CYSLTR1 (gene 100135514) (UniProt Q2NNR5). In words: NVS_GPCR_gLTD4: NovaScreen (NVS) G Protein-Coupled Receptor Assay for guinea pig Leukotriene D4 Receptor (LTD4) (AID 2283248). The procedure, abridged:
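Radioligand displacement on guinea pig lung membranes, 1 h incubation, filtration and scintillation counting; DMSO as negative control. Duplicate 25 uM primary screen, then singleton concentration-response up to 50 uM.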

Assay [10] has as its target human Serotonin, 5-Hydroxytryptamine Receptor 2A (5HT2A), HTR2A (gene 3356) (UniProt P28223). In words: NVS_GPCR_h5HT2A: NovaScreen (NVS) G Protein-Coupled Receptor Assay for human Serotonin, 5-Hydroxytryptamine Receptor 2A (5HT2A) (AID 2283249). An outline of the steps: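 Human cortex membranes, cell-free radioligand binding; filter-based scintillation read 1.5 h after dosing. Duplicate screen at 25 uM first; displacement of specific binding (loss of signal) versus DMSO.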

The subject of assay [11] is guinea pig Muscarinic, Peripheral (Mperiperal) Receptor, Non-selective Binding, gene 100379235. In words: NVS_GPCR_gMPeripheral_NonSelective: NovaScreen (NVS) G Protein-Coupled Receptor Assay for guinea pig Muscarinic, Peripheral (Mperiperal) Receptor, Non-selective Binding (AID 2283250). An outline of the steps: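 Guinea pig bladder membranes, radioligand binding read 1 h after dosing by filter scintillation counting; loss of signal vs DMSO. Primary duplicate screen at 25 uM, then concentration-response up to 50 uM.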

Assay [12] has as its target human Serotonin, 5-Hydroxytryptamine Receptor 5A (5HT5A), HTR5A (gene 3361) (UniProt P47898). In words: NVS_GPCR_h5HT5A: NovaScreen (NVS) G Protein-Coupled Receptor Assay for human Serotonin, 5-Hydroxytryptamine Receptor 5A (5HT5A) (AID 2283251). The procedure, abridged: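 Cell-free radioligand displacement binding on HEK293-derived membrane protein, 1 h incubation, filter-based scintillation counting. Primary screen in duplicate at 25 uM, actives followed in concentration series; loss of signal fitted versus DMSO.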

Assay [13] has as its target human Serotonin, 5-Hydroxytryptamine Receptor 7 (5HT7), HTR7 (gene 3363) (UniProt P34969). In words: NVS_GPCR_h5HT7: NovaScreen (NVS) G Protein-Coupled Receptor Assay for human Serotonin, 5-Hydroxytryptamine Receptor 7 (5HT7) (AID 2283255).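 Also: hits reduce specific radioligand binding relative to DMSO.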 An outline of the steps:
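Radioligand displacement on membranes from CHO cells expressing human 5HT7, 1 h incubation, filter-based scintillation counting. Primary screen used a single 25 uM concentration in duplicate; actives were followed up in concentration series.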

Assay [14] has as its target human Adrenergic, Alpha 2A Receptor (Adra2A), ADRA2A (gene 150) (UniProt P08913). In words: NVS_GPCR_hAdra2A: NovaScreen (NVS) G Protein-Coupled Receptor Assay for human Adrenergic, Alpha 2A Receptor (Adra2A) (AID 2283257). An outline of the steps: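 Radioligand filter-binding was run on HT29-derived membranes, cell-free, read by scintillation counting 1 h after dosing. Primary screening was in duplicate at 25 uM, with concentration series in follow-up. Loss of signal versus DMSO indicates displacement.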

Assay [15] deals with human Adrenergic, Alpha 2c Receptor (Adra2C), ADRA2C (gene 152) (UniProt P18825). In words: NVS_GPCR_hAdra2C: NovaScreen (NVS) G Protein-Coupled Receptor Assay for human Adrenergic, Alpha 2c Receptor (Adra2C) (AID 2283259). An outline of the steps:
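Radioligand binding on Sf9-expressed receptor membranes, 1 h after chemical dosing, filter-based scintillation read-out. Loss of binding fitted positively versus DMSO; primary duplicate screen at 25 uM, actives retested in concentration series.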

Assay [16] has as its target Type-1 angiotensin II receptor (Homo sapiens) (UniProt P30556). In words: NVS_GPCR_hAT1: NovaScreen (NVS) G Protein-Coupled Receptor Assay for human Angiotensin II receptor type 1 (AT1) (AID 2283263). An outline of the steps: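 Membranes from KAN-TS cells; radioligand competitive displacement, 3 h, filtration and scintillation counting. Single-point duplicate screen at 25 uM, then concentration-response up to 50 uM for hits; loss of signal fitted versus DMSO.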

The target of assay [17] is human Dopamine Receptor D2 (DRD2), DRD2 (gene 1813) (UniProt P14416). In words: NVS_GPCR_hDRD2s: NovaScreen (NVS) G Protein-Coupled Receptor Assay for human Dopamine Receptor D2 (DRD2) (AID 2283266). The procedure, abridged:
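Radioligand displacement used human DRD2 membranes extracted from CHO cells and was read by filter-based scintillation counting after 1.5 hours. Primary screening was in duplicate at 25 uM. Loss of signal versus DMSO was fitted, with concentration series in follow-up.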

Chain of human Serotonin, 5-Hydroxytryptamine Receptor 6 (5HT6), HTR6 (gene 3362) (P50406 whole entry, looked up): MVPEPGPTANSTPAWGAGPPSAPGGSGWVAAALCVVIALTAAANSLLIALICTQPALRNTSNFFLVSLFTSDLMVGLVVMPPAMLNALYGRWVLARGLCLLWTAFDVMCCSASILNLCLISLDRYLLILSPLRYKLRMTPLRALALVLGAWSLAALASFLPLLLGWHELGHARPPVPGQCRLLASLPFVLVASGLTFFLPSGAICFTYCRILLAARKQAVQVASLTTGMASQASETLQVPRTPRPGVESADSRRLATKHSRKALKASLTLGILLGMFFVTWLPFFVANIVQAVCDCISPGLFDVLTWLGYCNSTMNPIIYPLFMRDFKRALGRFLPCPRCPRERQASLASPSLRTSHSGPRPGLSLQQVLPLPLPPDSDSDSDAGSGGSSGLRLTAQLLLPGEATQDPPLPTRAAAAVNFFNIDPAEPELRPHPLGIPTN
Chain of human Adenosine A1 Receptor (AdoRA1), ADORA1 (gene 134) (P30542 whole entry, looked up): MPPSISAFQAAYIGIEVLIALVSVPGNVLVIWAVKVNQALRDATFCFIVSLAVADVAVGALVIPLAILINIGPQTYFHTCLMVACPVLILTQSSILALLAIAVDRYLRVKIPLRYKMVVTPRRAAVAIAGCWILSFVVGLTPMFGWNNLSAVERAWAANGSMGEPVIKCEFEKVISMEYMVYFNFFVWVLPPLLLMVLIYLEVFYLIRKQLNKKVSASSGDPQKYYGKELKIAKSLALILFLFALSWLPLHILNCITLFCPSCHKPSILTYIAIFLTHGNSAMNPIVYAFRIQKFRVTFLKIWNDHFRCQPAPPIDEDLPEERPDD
Chain of human Adenosine A2a Receptor (AdoRA2a), ADORA2A (gene 135) (P29274 whole entry, looked up): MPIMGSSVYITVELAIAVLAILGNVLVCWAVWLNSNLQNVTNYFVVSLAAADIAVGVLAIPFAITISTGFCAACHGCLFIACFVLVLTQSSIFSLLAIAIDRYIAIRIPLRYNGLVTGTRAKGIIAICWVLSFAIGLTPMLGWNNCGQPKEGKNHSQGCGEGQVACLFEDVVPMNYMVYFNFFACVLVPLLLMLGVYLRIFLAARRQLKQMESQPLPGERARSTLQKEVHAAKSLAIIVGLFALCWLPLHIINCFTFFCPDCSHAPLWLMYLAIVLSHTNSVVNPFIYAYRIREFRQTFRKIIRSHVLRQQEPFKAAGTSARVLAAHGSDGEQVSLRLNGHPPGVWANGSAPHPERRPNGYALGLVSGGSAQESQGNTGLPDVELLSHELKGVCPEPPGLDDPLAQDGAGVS
Chain of human Adrenergic, Beta 1 Receptor (Adrb1), ADRB1 (gene 153) (P08588 whole entry, looked up): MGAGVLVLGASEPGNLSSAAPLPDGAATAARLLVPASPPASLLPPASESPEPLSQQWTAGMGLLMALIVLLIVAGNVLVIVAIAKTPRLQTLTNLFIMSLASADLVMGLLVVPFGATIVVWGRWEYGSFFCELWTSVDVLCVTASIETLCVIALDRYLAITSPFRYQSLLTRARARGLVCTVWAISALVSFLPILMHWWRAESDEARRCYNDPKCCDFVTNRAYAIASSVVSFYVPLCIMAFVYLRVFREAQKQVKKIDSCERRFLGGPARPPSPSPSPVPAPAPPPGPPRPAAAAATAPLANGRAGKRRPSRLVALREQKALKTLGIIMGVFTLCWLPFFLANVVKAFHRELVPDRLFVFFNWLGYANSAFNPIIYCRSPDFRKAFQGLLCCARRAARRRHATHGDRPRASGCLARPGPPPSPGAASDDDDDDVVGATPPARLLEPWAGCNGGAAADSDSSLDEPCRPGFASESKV
Chain of human Dopamine Receptor D4.4 (DRD4.4), DRD4 (gene 1815) (P21917 whole entry, looked up): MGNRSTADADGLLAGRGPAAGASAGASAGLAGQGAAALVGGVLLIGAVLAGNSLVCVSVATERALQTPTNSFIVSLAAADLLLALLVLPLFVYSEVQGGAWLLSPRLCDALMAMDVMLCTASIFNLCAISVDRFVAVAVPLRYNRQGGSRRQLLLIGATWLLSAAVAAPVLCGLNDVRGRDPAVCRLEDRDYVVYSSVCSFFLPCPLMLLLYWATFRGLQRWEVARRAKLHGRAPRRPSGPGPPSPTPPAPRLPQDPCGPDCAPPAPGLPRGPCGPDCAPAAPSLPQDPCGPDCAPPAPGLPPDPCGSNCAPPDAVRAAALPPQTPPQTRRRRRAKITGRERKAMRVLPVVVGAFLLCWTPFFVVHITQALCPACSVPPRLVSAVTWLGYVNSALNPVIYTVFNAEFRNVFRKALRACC
Chain of human Dopamine Receptor D2 (DRD2), DRD2 (gene 1813) (P14416 whole entry, looked up): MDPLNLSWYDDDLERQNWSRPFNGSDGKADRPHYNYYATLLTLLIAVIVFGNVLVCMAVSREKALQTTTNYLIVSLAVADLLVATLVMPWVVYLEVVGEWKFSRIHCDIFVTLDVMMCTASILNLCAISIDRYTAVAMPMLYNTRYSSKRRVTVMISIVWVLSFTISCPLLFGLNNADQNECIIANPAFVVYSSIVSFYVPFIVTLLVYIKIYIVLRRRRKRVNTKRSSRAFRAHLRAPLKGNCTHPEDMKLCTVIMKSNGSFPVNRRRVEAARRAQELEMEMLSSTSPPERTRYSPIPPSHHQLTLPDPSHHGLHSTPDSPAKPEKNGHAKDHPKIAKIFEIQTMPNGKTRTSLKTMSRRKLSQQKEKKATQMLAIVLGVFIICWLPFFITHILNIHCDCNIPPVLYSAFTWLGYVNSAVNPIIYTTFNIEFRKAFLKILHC
Chain of human Serotonin, 5-Hydroxytryptamine Receptor 7 (5HT7), HTR7 (gene 3363) (P34969 whole entry, looked up): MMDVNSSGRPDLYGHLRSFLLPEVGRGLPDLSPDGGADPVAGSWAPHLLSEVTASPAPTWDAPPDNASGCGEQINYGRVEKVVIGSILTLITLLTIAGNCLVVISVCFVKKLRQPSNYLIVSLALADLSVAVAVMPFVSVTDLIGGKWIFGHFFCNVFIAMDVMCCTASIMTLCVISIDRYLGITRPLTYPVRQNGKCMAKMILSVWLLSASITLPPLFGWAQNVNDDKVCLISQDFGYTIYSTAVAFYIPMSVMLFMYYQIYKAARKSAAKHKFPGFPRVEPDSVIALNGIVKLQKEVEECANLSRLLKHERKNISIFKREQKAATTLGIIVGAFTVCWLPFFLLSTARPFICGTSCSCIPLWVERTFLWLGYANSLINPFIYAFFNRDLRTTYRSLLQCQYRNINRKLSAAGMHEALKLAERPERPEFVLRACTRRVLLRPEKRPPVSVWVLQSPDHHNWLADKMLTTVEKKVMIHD
Chain of human Adrenergic, Alpha 2c Receptor (Adra2C), ADRA2C (gene 152) (P18825 whole entry, looked up): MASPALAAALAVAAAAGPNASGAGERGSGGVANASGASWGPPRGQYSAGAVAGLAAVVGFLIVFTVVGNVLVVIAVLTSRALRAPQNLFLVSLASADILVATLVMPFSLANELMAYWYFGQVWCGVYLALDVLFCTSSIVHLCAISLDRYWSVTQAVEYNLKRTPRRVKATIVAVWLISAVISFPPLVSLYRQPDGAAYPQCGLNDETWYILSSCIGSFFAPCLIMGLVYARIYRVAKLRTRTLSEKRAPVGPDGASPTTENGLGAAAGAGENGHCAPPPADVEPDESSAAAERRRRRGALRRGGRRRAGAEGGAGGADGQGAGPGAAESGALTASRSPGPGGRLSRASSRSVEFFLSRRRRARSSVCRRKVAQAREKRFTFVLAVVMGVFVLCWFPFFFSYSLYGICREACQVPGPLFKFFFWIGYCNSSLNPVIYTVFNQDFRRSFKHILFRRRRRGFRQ
Chain of human Adrenergic, Alpha 2A Receptor (Adra2A), ADRA2A (gene 150) (P08913 whole entry, looked up): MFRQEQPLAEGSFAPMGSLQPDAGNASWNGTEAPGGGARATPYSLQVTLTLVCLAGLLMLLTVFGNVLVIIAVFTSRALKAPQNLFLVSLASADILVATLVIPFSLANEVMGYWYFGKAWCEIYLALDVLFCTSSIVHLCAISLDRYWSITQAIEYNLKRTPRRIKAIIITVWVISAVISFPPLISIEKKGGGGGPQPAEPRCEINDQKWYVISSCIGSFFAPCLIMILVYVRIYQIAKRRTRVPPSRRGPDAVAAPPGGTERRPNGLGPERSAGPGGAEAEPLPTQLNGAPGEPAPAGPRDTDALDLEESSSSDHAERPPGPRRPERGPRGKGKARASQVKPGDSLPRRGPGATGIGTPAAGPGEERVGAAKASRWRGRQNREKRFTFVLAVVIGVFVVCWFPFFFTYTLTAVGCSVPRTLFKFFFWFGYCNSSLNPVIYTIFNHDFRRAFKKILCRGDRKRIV
Chain of human Serotonin, 5-Hydroxytryptamine Receptor 2A (5HT2A), HTR2A (gene 3356) (P28223 whole entry, looked up): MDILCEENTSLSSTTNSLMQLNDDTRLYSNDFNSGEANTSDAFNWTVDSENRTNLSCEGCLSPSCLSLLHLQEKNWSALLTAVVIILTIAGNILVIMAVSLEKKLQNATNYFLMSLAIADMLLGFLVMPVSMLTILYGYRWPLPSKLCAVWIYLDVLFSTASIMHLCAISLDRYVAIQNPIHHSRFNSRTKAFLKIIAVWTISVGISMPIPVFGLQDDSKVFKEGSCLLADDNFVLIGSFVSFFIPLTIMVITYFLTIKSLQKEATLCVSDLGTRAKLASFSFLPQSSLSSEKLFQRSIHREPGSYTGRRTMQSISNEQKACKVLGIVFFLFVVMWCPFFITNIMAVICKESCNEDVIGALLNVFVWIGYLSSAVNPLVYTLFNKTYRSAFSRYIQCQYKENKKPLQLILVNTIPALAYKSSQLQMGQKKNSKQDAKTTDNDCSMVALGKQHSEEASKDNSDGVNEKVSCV

The term AC50 denotes the midpoint of the concentration-response curve, whichever way the signal moves. `CCCCc1ccc2c(n1)[C@@H](c1ccc(OC)cc1C[C@H](C)C(=O)O)[C@H](C(=O)O)[C@H]2c1ccc2c(c1)OCO2`: the AC50 in [1] was 0.00472 µM (active).
Turning to `NS(=O)(=O)c1cc2c(cc1Cl)NCNS2(=O)=O`, the outcome in assay [2] was inactive.
`O=C(N[C@@H](Cc1ccccc1)[C@@H](O)C(=O)N1C[C@@H](O)[C@@H](O)C1)c1cc2cc(Cl)ccc2[nH]1`: in assay [3], the AC50 is 16 µM (active).
With `Nc1ccc(S(=O)(=O)c2ccc(N)cc2)cc1`, the concentration at half-maximal activity (AC50) in assay [2] was 1.2 µM (active). For the same compound, the compound was classed as inactive in [4].
Turning to `NCCO`, the outcome in [2] was inactive.
Turning to `C=CCc1ccc(O)c(OC)c1`, the compound was called inactive in assay [5].
For the compound `O=c1c(O)c(-c2ccc(O)c(O)c2)oc2cc(O)cc(O)c12`, the compound was classed as inactive in assay [3] and in [7]. For the same compound, the concentration at half-maximal activity (AC50) in assay [6] is 11.8 µM (active).
In the case of `Cc1oc(-c2ccccc2)nc1CCOc1cccc2c1ccn2CCC(=O)O`, the AC50 in assay [5] is 4.96 µM (active).
With `Cc1cccc(C)c1O`, the outcome in assay [8] was inactive.
Regarding `CCCCC(CC)COC(=O)CC(C(=O)OCC(CC)CCCC)S(=O)(=O)O` (stereo not drawn), the half-maximal activity concentration (AC50) in assay [5] is 6.15 µM (active); in [9] it was 16.1 µM (active); in assay [11] it was 25 µM (active); in assay [12], 7.45 µM (active); in assay [2], 36.6 µM (active); in assay [3], 20.7 µM (active). Further, the AC50 in [13] is 6.08 µM (active); in assay [6], 25 µM (active); in assay [4], 6.35 µM (active); in assay [15] it was 7.47 µM (active); in assay [8] it was 14.6 µM (active); in [16] it was 17.7 µM (active). Moreover, the AC50 was 10.5 µM (active) in assay [7] and 16.5 µM (active) in [17]. Moreover, the compound was called inactive in [10] and in assay [14].
